Source: PubChem (National Center for Advancing Translational Sciences (NCATS))
Luciferase inh = qHTS Assay for Inhibitors of Firefly Luciferase; Luciferin 4-monooxygenase (Photinus pyralis), P08659; purified firefly luciferase, luminescence, 8 min; Potency, µM (titrated, usually from 57.1 µM), for inactives: top-dose activity change, negative = inhibition, most hits filed as inhibitors; hit rate 2.2% among 72,000; note: nearly all actives have a fitted effect of over 40% in size
Target sequence (P08659 whole entry, looked up): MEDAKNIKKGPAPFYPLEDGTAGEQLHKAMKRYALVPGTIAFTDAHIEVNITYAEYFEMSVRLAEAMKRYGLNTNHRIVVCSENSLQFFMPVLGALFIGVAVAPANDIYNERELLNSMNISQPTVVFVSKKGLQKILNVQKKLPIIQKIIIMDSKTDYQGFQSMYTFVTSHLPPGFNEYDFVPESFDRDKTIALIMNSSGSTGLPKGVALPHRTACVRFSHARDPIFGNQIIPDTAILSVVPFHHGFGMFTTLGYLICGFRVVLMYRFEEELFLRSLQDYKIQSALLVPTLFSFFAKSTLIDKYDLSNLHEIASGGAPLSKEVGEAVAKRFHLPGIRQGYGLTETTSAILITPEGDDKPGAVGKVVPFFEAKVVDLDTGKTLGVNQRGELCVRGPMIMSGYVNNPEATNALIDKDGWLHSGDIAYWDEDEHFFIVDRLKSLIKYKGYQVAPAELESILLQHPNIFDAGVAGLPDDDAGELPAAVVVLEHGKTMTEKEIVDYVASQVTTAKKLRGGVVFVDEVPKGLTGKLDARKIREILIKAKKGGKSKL
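Luminescence read-out after 8 min at room temperature; enzyme reaction used luciferin plus 10 uM ATP (linear range) in imidazole buffer pH 7.2 with KCl, MgCl2, Tween 20 and BSA. Each sample was run as a titration.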
p53ts 32C tox = qHTS Screen for Compounds that Selectively Target Cancer Cells with p53 Mutations: Cytotoxicity of p53ts Cells at the Permissive Temperature; H1299-p53A138V at 32C, ATP luminescence viability, 24 h; hit rate 0.93% among 130,000; Potency, µM (series often up to 46.1 µM), for the others: top-dose activity change, negative = cytotoxicity, hits mostly cytotoxic; AID 924, 2007;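 note: 0% = DMSO and -100% = full killing by reference compound; nearly all actives have a fitted effect of over 55% in size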
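Viability by ATPlite luminescence after 24 h compound treatment (up to 46 uM) at the permissive 32C. Cells are H1299 carrying p53 A138V. Scale runs from DMSO basal to 100 uM tamoxifen as full kill; AC50 from Hill fits.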
p53ts 39C tox = qHTS Screen for Compounds that Selectively Target Cancer Cells with p53 Mutations: Cytotoxicity of p53ts Cells at the Nonpermissive Temperature; Potency, µM (series often up to 46.1 µM), without a hit: at the top dose activity change, negative = cell killing, hits mostly cytotoxic; AID 902, 2007; hit rate 1.5% among 130,000; H1299-p53A138V viability at 39C, ATP luminescence, 24 h; note: nearly all actives have a fitted effect of over 55% in size
* hit, by the source's call; ? = inconclusive; . = not tested or not shown; [ ] = remark or other dose. Hits are enriched below; roughly 2.6% of the tested compounds scored in any of these assays. Calls come from the whole dose curve; as a rule, active = well fitted curve in the direction sought with a large enough effect; inconclusive = small, poorly fitted or top-dose-only effect, or another doubt; inactive = no such curve, though single readings can be large; an effect the other way counts as inactive or inconclusive. Unless noted, % is set by controls: 0 for no effect and ±100 for the full control effect; potency is the fitted concentration of half-maximal effect.

SMILES	Luciferase inh	p53ts 32C tox	p53ts 39C tox
COc1cccc(NC(=O)c2c(N3CCCC3=O)c3cc(C)ccc3n2C)c1	.	1%	-10%
Cc1ccc2scc(N3CCN(c4cccc(C(F)(F)F)c4)CC3)c(=O)c2c1	.	-4%	?
COc1ccc2oc(-c3ccc(C)c(NC(=O)c4ccc(N5CCCCC5)c([N+](=O)[O-])c4)c3)nc2c1	.	-6%	11%
CCOc1cccc2cc(-c3nc(-c4ccccc4C)no3)c(=O)oc12	.	-25%	?
CC1CCN(S(=O)(=O)c2ccc3c(ccn3CC(=O)NCc3ccccc3F)c2)CC1	.	-2%	-22%
O=C(c1cc(-c2cccc(Cl)c2)on1)N1CCCCC1	.	-15%	-20%
CCOC(=O)c1ccc2nc(NC(=O)c3ccco3)sc2c1	16µM*	?	?
CCS(=O)(=O)c1ncc(Cl)c(C(=O)N(Cc2ccccc2)Cc2ccco2)n1	.	18µM*	4µM*
COc1cccc(-c2cc(C(=O)N3CCCCC3C)no2)c1 (centres undefined)	20µM*	?	?
CCOC(=O)CSc1nc2c(c(=O)n1-c1ccc(OC)cc1)SCC2	2%	1.3µM*	1.3µM*
Cc1ccc(Nc2nc(N)nc(CSc3nccn3C)n2)cc1	20µM*	?	?
CCOc1ccccc1CNC(=O)c1oc2c(c1C)-c1[nH]ncc1CC2	.	-1%	27%
COc1ccc(CC(=O)NCc2ccc3c(c2)CCN3C(=O)c2ccccc2)cc1OC	.	9%	-1%
C[C@H]1CCCC2(CC[N+](C)(CCC[N+](C)(C)C)CC2)C1 (some centres undefined)	1%[11.4 µM]	9%[9.22 µM]	7%[9.22 µM]
Cc1cc(N2CCN(C)CC2)nc2ccc(NC(=O)Nc3ccccc3Cl)cc12	.	10µM*	13µM*
COc1ccc(-c2nn(C)c3sc(C(=O)N4CCN(c5cccc(Cl)c5)CC4)cc23)cc1OC	.	7%	10%
Cc1ccc(CNC(=O)c2oc3ccc(S(=O)(=O)N4CCC(C)CC4)cc3c2C)cc1	.	10%	-17%
COc1ccc(CNc2nc3c(-c4cccc(C)c4)nnn3c3ccccc23)cc1	.	-5%	?
COc1ccccc1-c1cc(C(F)(F)F)nc(S(=O)(=O)CCCC(=O)Nc2cc(C)on2)n1	0%	?	?
COc1ccccc1/C=C/c1nc2ccccc2n1C(C)C	.	?	16µM*
CCOc1ccc(CNC(=O)Cc2ccc(NC(=O)N3CCSc4ncccc43)cc2)cc1	.	-16%	-24%
CC(=O)N1CCC(N(Cc2ccc(C)o2)C(=O)Nc2cccc(C(F)(F)F)c2)CC1	.	3%	.
c1ccc(-c2nc(-c3ccncc3)no2)cc1	-24%	-21%	-17%
O=C(c1cc(-c2ccc(F)cc2)on1)N1CCCC1	13µM*	16µM*	10µM*
O=C(Nc1noc2ccccc12)c1ccc(F)cc1	.	10µM*	?
SMILES	Luciferase inh	p53ts 32C tox	p53ts 39C tox
C=CCNc1nc(N)c(C(=O)c2ccc3c(c2)OCO3)s1	-16%	15%	0%
Cc1ccc(NC(=O)CN2CCSc3ccc(S(=O)(=O)N4CCCC4)cc32)cc1	.	3%	-5%
COc1ccccc1N1CCN(C(=O)c2cc(-c3ccc(C)c(F)c3)on2)CC1	.	-5%	-7%
CCOC(=O)c1cc(-c2ccc(C)cc2)nn1Cc1ccccc1	.	-6%	-19%
O=C(c1ccc2c(c1)OCCO2)N(Cc1cccnc1)c1nc2c(F)cccc2s1	.	9%	-14%
CCn1c(SCC(=O)c2ccc3c(c2)OCCO3)nnc1-c1ccco1	16µM*	?	?
O=c1oc(-c2cccs2)nc2scc(-c3cccs3)c12	13µM*	-14%	-1%
Fc1ccccc1Cc1cn2cc(-c3ccc(Cl)cc3)nc2s1	.	?	10µM*
CC(C)CCNC(=O)c1cccc(-n2cnc3cccnc32)c1	.	10%	-2%
CCn1c(SCC(=O)Nc2ccccc2N2CCOCC2)nnc1-c1ccccc1	3%	6%	9%
Cc1cc(OCCCSc2nc(-c3ccc(C(C)(C)C)cc3)nc3cc(=O)[nH]n23)ccc1Cl	.	30%	16µM*
O=C(c1cc(-c2ccc3c(c2)OCO3)on1)N1CCOCC1	7.9µM*	7.9µM*	7.9µM*
Cc1cccc(NS(=O)(=O)c2ccc3[nH]c4c(c3c2)CCCCCC4)c1	.	0%	?
Cc1cc(S(=O)(=O)Nc2cc3c(cc2N2CCOCC2)n(C)c(=O)c(=O)n3C)ccc1F	.	5%	-25%
CC1=CC(=C2C(=O)c3ccccc3C2=O)C=C(C)O1	-6%	-11%	-10%
